CRFBP-R2 agonist: CRF-BP/CRF-R2 complex agonism; HEK293 CRF-R2/CRF-BP, calcium dye fluorescence (FLIPR); percent of saturating CRF peptide response; activation, % at 13.2 µM; hit rate 0.46% among 350,000; AID 588473;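 active = activation of at least 50%, plus an integration ratio under a set limit after plate pattern correction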;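 also: plate controls were neutral control wells without compound for no effect and CRF at EC100 for full effect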
IDE cell inh: cellular human IDE inhibition; P14735; HEK cells, FAbetaB cleavage, fluorescence polarization; inhibition, % at 5.59 µM; hit rate 0.41% among 320,000; AID 434962;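 active = percent inhibition above the average of all tested compounds plus 3 SD, set per screening campaign, cut at about 16% in these data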;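 also: IDE supplied by intact live HEK cells; FP after avidin binding of uncleaved biotin substrate so inhibition keeps polarization high; 0% = DMSO wells and 100% = 60 µM reference IDE inhibitor Ii1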
TPT1 inh: blocks Candida albicans tRNA 2'-phosphotransferase; recombinant caTPT1, FP RNA substrate dephosphorylation; hit rate 0.81% among 300,000; inhibition, % at 5 µM;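 active = inhibition above the mean of all tested compounds plus 3 SD, set per screening campaign, cut at about 24% in these data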;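 also: plate controls were DMSO alone for no effect and ferristatin control at 100 nM for full effect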
IDE cell activ: activators of human insulin-degrading enzyme in cells | hit rate 0.073% among 340,000 | HEK cells, FAbeta-B cleavage, fluorescence polarization; 0% vehicle, 100% cell-free pure enzyme wells | activation, % at 5.96 µM | P14735 | AID 493087;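 active = activation above the mean of all tested compounds plus 3 SD, set per screening campaign, cut at about 17% in these data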
Myeloid diff 2: compounds promoting myeloid differentiation; ER-HoxA9 myeloid progenitors, lysozyme-GFP differentiation, flow cytometry; calls only at 10 µM; hit rate 1% among 360,000; AID 624256;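 active = normalized GFP-positive differentiation at or above the plate's own cutoff, the solvent-only control mean plus 3 SD; inconclusive = no clear call, values can overlap the other calls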;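 also: cells exposed to compound for four days before flow analysis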
CRFR2-BP antag: antagonists of CRF-binding protein/CRF-R2 receptor complex; HEK293 CRF-R2/CRF-BP, CRF-induced calcium fluorescence; inhibition, % at 11.8 µM; hit rate 0.59% among 350,000; AID 588475;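 active = inhibition of the ligand-induced calcium signal above about 50% at the single tested concentration, limit read from the data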
IDE inh confirm: confirmation of human insulin-degrading enzyme inhibitors in cells; shares compounds with IDE cell inh; HEK cells, FAbetaB cleavage, fluorescence polarization; inhibition, % at 5.59 µM; hit rate 51% among 1,200; AID 435028;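 active = mean inhibition across triplicate wells above the cutoff set by the earlier primary insulin-degrading enzyme screen, cut at about 16% in these data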;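 also: 0% = DMSO wells and 100% = 60 µM reference IDE inhibitor Ii1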
HEK293 tox: HEK cell cytotoxicity, counter-screen for IDE inhibitors. shares compounds with IDE cell inh. HEK293 cytotoxicity, ATP luminescence. inhibition, % at 5.59 µM. hit rate 28% among 1,200; in the data active = inhibition above about 22%;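 also: 0% = vehicle wells and 100% = reference cytotoxic drug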
Numbers without * were called inactive; i = inactive; u = inconclusive; x = no result given. Most compounds without a hit are left out; they make up all but 2.6% or so of the library.

SMILES	CRFBP-R2 agonist	IDE cell inh	TPT1 inh	IDE cell activ	Myeloid diff 2	CRFR2-BP antag	IDE inh confirm	HEK293 tox
Cc1ccc(C2=NN=C(NC(=O)CSc3nncn3C)SC2)cc1	1	24*	-2	-19	i	-4	12	11
CCCCNC(=O)c1ccc2nc(CC)c(N(CC)CCN(C)C)n2c1	x	x	x	x	i	x	x	x
CCn1c(SCC(=O)OCc2ccccc2)nnc1-c1ccco1	-2	2	1	8	i	-5	x	x
COc1ccc(Cn2nnnc2C(c2cccs2)N2CCN(c3ccccc3)CC2)cc1 (stereo not given)	-1	3	0	0	i	14	x	x
CCOc1cc(/C=C2\SC(=S)N(NS(=O)(=O)c3ccc(C)cc3)C2=O)ccc1O	13	35*	18	-32	i	0	84*	9
CCc1c(C#N)c(SCc2c(C)noc2C)nc2c1C(=O)CC(C)(C)C2	-1	18*	1	-12	i	7	1	32*
COc1cc(C(=O)Nn2cnnc2)ccc1OC(F)F	-1	8	0	2	i	2	x	x
COc1ccccc1Nc1ccc(NC(=O)c2cccc([N+](=O)[O-])c2C)cc1	0	17*	3	0	i	5	5	39*
CCC(=O)NC(c1ccco1)c1cc(Cl)c2ccccc2c1O (stereo not given)	5	16*	x	-9	i	9	9	12
CCCCC(CC)CNC(=O)CC1Nc2c3ccccc3nc(=S)n2C1=O (stereo not given)	-3	2	-1	-1	i	-11	x	x
Cc1nc(C(F)(F)F)ccc1C(=O)N1CCC1(C)C(=O)NS(C)(=O)=O (stereo not given)	x	x	x	x	i	x	x	x
O=C(COC(=O)c1cccc(S(=O)(=O)Nc2ccc(F)cc2)c1)NCCN1C(=O)CSC1=O	0	2	1	3	i	-6	x	x
O=C(CSC1=NC2(CCCCCC2)N=C1c1ccccc1)Nc1ccc2c(c1)OCCO2	-1	2	0	4	i	-33	x	x
Cc1cccc(C(=O)NCC(c2ccc(F)cc2)N2CCOCC2)c1 (stereo not given)	4	16*	-2	6	i	6	7	7
COc1ccc([N+](=O)[O-])cc1/C=N/NC(=O)/C(=C\c1cccs1)NC(=O)c1ccccc1	-1	28*	-5	-4	i	-33	14	8
O=C(COC(=O)/C=C/c1ccc([N+](=O)[O-])cc1)NCC1CCCCC1	15	1	x	3	i	6	x	x
CN(C)c1nc(SCC(=O)Nc2ccccc2)nc(N2CCOCC2)n1	-2	20*	-1	-13	i	3	16	8
C=C[C@@H]1c2ccccc2N(S(=O)(=O)c2ccc(C)cc2)[C@H](c2ccc(C(=O)OC)cc2)C1(C#N)C#N	-1	4	x	6	i	5	x	x
Cc1ccc(CCNC(=O)Cc2ccc(NC3=NC4CS(=O)(=O)CC4S3)cc2)cc1 (stereo not given)	-1	17*	-1	-21	i	13	8	6
COc1cc2[nH]c3c(N4CCN(c5ccc(Cl)cc5)CC4)ncnc3c2cc1OC	-2	52*	-5	-29	i	-11	27*	38*
Cc1sc2ncnc(N3CCC(C(=O)NNC(=O)COc4ccc(Br)cc4)CC3)c2c1C	-1	22*	-1	-10	i	-1	13	11
Cc1ccc(CNC(=O)CNC(=O)c2ccc(Br)o2)cc1	-1	-1	-2	3	u	9	x	x
N#CC1(NC(=O)COC(=O)Cn2[nH]c(=O)c3ccccc3c2=O)CCCCC1	0	-1	-2	2	i	-4	x	x
COc1ccc(CN2C(=O)Cc3c2nc(N)c2c(N)nc(N4CCOCC4)c(C#N)c32)cc1	3	7	10	2	i	-2	x	x

From PubChem BioAssay
